Laboratory results reported in PubChem BioAssay (Tox21).
Inconclusive results are not listed. Calls of active or inactive are those of the source. Unless noted, calls follow the shape of the dose curve; as a rule, active = well fitted curve in the direction sought with a large enough effect in the repeat runs; inconclusive = weak or mixed curves; inactive = no such curve, though single readings can be large; an effect the other way counts as inactive or inconclusive.

What was measured:
[1] = qHTS assay to identify small molecule agonists of the vitamin D receptor (VDR) signaling pathway - cell viability counter screen (AID 743224); also: % is scaled to controls: 0 for no effect and ±100 for the full control effect; nearly all actives have a fitted effect of over 50% in size
How it was run: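 VDR-bla cells, 4 h after plating, exposed to compounds for 16 h at 37C; viability then read in the same wells as CellTiter-Glo luminescence after 30 min at room temperature, following the bla FRET read.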

[2] = qHTS assay to identify small molecule antagonists of the vitamin D receptor (VDR) signaling pathway - cell viability counter screen (AID 743225); also: % is scaled to controls: 0 for no effect and ±100 for the full control effect; nearly all actives have a fitted effect of over 50% in size
How it was run: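 Parallel cytotoxicity test: VDR-UAS-bla HEK 293T, 3 nM (final) 1-alpha,25-dihydroxyvitamin D3 with test compound, 16 h, 37C. Endpoint is CellTiter-Glo luminescence in the same wells.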

[3] = qHTS assay to identify small molecule agonists of the NFkB signaling pathway (AID 1159509; active = well fitted curve in the direction sought with a large enough effect in the signal ratio in the repeat runs, not every such curve was filed as active; the % refers to the signal ratio; also: % is scaled to controls: 0 for no effect and ±100 for the full control effect)
How it was run: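 ME-180 NFkB-bla, 2,000 cells/well, overnight plating; cpd pinned in DMSO, 5 h 37 C; B/G FRET substrate 1.5 h RT; ex 405, em 460/530 nm.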

[4] = qHTS assay to identify small molecule agonists of the NFkB signaling pathway - cell viability counter screen (AID 1159515; calls by dose curve; also: % is scaled to controls: 0 for no effect and ±100 for the full control effect; nearly all actives have a fitted effect of over 55% in size)
How it was run: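 NFkB-bla ME-180 cells, 2,000/well, plated overnight at 37 C; compound added for 5 hr at 37 C. Viability read in the same wells as the bla reporter, by CellTiter-Glo luminescence after 30 min at room temperature.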

[5] = qHTS assay to identify small molecule agonists of the endoplasmic reticulum stress response signaling pathway (AID 1159516; active = well fitted activation curve with a large enough effect in the signal ratio in the repeat runs, not every such curve was filed as active; the % refers to the signal ratio; also: % is scaled to controls: 0 for no effect and ±100 for the full control effect)
How it was run: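 CellSensor ESRE-bla HeLa cells, 1,500 per well, plated overnight, then exposed to compounds for 5 hr at 37 C. Beta-lactamase reporter read with LiveBLAzer B/G FRET substrate after 2 hr at room temperature, 405 nm excitation, 460 and 530 nm emission.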

[6] = qHTS assay to identify small molecule agonists of the endoplasmic reticulum stress response signaling pathway - cell viability counter screen (AID 1159517; calls by dose curve;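 also: HeLa cells carrying an ER stress response element beta-lactamase reporter; % is scaled to controls: 0 for no effect and ±100 for the full control effect; nearly all actives have a fitted effect of over 50% in size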)
How it was run: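 ESRE-bla HeLa cells, 1,500 per well, seeded overnight then treated with compounds for 5 hr at 37 C. After the beta-lactamase read, viability in the same wells is measured by CellTiter-Glo luminescence after 30 min at room temperature.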

[7] = qHTS assay to identify small molecule antagonists of the retinoid-related orphan receptor gamma (ROR-gamma) signaling pathway - cell viability counter screen (AID 1159520); also: % is scaled to controls: 0 for no effect and ±100 for the full control effect; nearly all actives have a fitted effect of over 50% in size
How it was run: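 Tet-on ROR gamma CHO cells were given compounds for 2 hr, then doxycycline hyclate at 1 uM final, and incubated 16 hr at 37 C. Viability was measured as ATP content by CellTiter-Glo luminescence.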

[8] = biological target: Nuclear receptor ROR-gamma (Homo sapiens) (UniProt P51449); assay: qHTS assay to identify small molecule antagonists of the retinoid-related orphan receptor gamma (ROR-gamma) signaling pathway (AID 1159521)
How it was run: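 Decreased RORE-driven luciferase luminescence indicates antagonism. Tet-on RORγ CHO cells received compound, then 1 uM final doxycycline 2 h later; signal read after 16 h incubation.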

[9] = qHTS assay to identify small molecule agonists of the AP-1 signaling pathway - cell viability counter screen (AID 1159525; calls by dose curve; also: nearly all actives have a fitted effect of over 55% in size)
How it was run: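 AP-1-bla ME-180 cells in Opti-MEM with 0.5% dialyzed FBS, compound exposure 5 h at 37 C in 15-point titration. Viability read in the same wells as ATP content by CellTiter-Glo luminescence, normalised to tetra-n-octylammonium bromide and DMSO controls.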

[10] = qHTS assay to identify small molecule agonists of the AP-1 signaling pathway (AID 1159526; calls by dose curve; also: % is scaled to controls: 0 for no effect and ±100 for the full control effect)
[11] = biological target: Retinoic acid receptor RXR-alpha (Homo sapiens) (UniProt P19793); assay: qHTS assay to identify small molecule agonists of the RXR signaling pathway (AID 1159527; calls by dose curve; also: nearly all actives have a fitted effect of over 35% in size; also: potency is read from the fitted curve at half-maximal effect)
Retinoic acid receptor RXR-alpha (Homo sapiens), sequence (P19793 whole entry, looked up): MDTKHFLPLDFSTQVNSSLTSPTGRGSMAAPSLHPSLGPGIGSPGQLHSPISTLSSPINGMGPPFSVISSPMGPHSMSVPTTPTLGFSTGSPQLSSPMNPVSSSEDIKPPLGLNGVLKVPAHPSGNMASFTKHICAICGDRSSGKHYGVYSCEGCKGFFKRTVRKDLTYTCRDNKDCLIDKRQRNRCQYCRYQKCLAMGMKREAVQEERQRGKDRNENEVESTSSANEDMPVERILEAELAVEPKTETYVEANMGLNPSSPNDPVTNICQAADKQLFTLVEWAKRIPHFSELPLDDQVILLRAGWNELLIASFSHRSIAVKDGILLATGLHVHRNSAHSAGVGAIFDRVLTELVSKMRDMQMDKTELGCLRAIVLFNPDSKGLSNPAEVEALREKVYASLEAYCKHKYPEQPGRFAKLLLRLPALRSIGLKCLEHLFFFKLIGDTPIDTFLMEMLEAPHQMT
How it was run: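 16 hr incubation of compound-treated RXR-alpha-UAS-bla HEK 293T cells (2% charcoal-stripped FBS, 37 C) preceded a 2 hr room-temperature LiveBLAzer FRET substrate step and blue/green fluorescence measurement.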

[12] = qHTS assay to identify small molecule agonists of the RXR signaling pathway - cell viability counter screen (AID 1159529)
How it was run: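 In this parallel viability measure, GeneBLAzer RXR-alpha HEK 293T cells (2% charcoal-stripped FBS) were given a 5 hr preincubation, treated with compounds 16 hr at 37 C, and read by CellTiter-Glo luminescence.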

[13] = qHTS assay to identify small molecule antagonists of the retinoid acid receptor (RAR) signaling pathway - cell viability counter screen (AID 1159551); also: % is scaled to controls: 0 for no effect and ±100 for the full control effect; nearly all actives have a fitted effect of over 35% in size
How it was run: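 C3RL4 RARE-luciferase cells, 1,000/well, incubated overnight, then dosed with compound plus 1 uM retinol (final). After 6 hr at 37 C, viability read by CellTiter-Glo ATP luminescence following 30 min at room temperature.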

[14] = qHTS assay to identify small molecule antagonists of the retinoic acid receptor (RAR) signaling pathway (AID 1159552)
How it was run: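 C3RL4 RARE-luc cells, overnight plating; retinol 1 uM final added right after compound; 6 hr 37 C; luciferase read at 30 min RT.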

[15] = qHTS assay to identify small molecule agonists of the retinoic acid receptor (RAR) signaling pathway (AID 1159553); conditions: C3RL4 RARE luciferase reporter, agonist, 6 h; activation: at 73.3 µM (top of the series); also: % is scaled to controls: 0 for no effect and ±100 for the full control effect
How it was run: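 C3RL4 RARE-luciferase cells were seeded at 1,000/well and grown overnight at 37 C, then exposed to compounds for 6 hr at 37 C, 5% CO2. Luciferase reagent was added and luminescence was read after 30 min at room temperature.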

[16] = qHTS assay to identify small molecule antagonists of the estrogen related receptor (ERR) signaling pathway from Tox21 library - cell viability counter screen (AID 1224834); also: % is scaled to controls: 0 for no effect and ±100 for the full control effect; nearly all actives have a fitted effect of over 30% in size
How it was run: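 ERR reporter cells, 2,000 per well, rested 6 h, then exposed to compound in DMSO for 17.5 hours at 37 C. Viability read as fluorescence after 30 min with CellTiter-Fluor.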

[17] = biological target: Luciferin 4-monooxygenase (Photinus pyralis) (UniProt P08659); assay: qHTS assay to identify small molecule inhibitors of firefly luciferase (AID 1224835); also: % is scaled to controls: 0 for no effect and ±100 for the full control effect; nearly all actives have a fitted effect of over 25% in size
Luciferin 4-monooxygenase (Photinus pyralis), sequence (P08659 whole entry, looked up): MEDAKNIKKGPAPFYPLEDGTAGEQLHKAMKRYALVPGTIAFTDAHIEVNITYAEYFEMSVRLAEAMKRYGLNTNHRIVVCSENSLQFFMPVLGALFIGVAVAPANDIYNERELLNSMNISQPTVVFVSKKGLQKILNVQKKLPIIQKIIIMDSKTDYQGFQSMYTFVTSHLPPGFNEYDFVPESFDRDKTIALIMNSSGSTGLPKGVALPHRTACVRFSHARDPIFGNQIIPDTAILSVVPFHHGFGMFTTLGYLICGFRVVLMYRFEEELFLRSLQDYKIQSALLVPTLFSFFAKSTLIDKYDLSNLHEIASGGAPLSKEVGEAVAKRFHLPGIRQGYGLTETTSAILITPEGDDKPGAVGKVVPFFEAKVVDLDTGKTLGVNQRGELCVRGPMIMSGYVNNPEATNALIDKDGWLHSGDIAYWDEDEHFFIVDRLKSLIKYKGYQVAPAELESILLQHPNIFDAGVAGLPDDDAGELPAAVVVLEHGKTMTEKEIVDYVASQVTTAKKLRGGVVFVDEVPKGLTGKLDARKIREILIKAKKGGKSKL
How it was run: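 Biochemical qHTS: compounds run as interplate titrations against purified firefly enzyme, with D-luciferin and ATP each at its KM concentration. Light output recorded by CCD imaging.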

[18] = qHTS assay to identify small molecule agonists of the constitutive androstane receptor (CAR) signaling pathway - cell viability counter screen (AID 1224836); also: % is scaled to controls: 0 for no effect and ±100 for the full control effect; nearly all actives have a fitted effect of over 45% in size
How it was run: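 Using CellTiter-Fluor, viability of HepG2 cells harbouring hCAR and CYP2B6-2.2kb was measured following 23 h incubation with a 15-concentration compound series plus PK11195 (0.75 uM final).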

[19] = qHTS assay to identify small molecule antagonists of the constitutive androstane receptor (CAR) signaling pathway - cell viability counter screen (AID 1224837); also: % is scaled to controls: 0 for no effect and ±100 for the full control effect; nearly all actives have a fitted effect of over 45% in size
How it was run: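 HepG2 cells stably carrying hCAR and CYP2B6-2.2kb reporter, stimulated with 50 nM CITCO and compounds at 15 concentrations for 23 h at 37 C. Viability measured by CellTiter-Fluor fluorescence.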

[20] = biological target: Nuclear receptor subfamily 1 group I member 3 (Homo sapiens) (UniProt Q14994); assay: qHTS assay to identify small molecule antagonists of the constitutive androstane receptor (CAR) signaling pathway (AID 1224838); also: % is scaled to controls: 0 for no effect and ±100 for the full control effect; nearly all actives have a fitted effect of over 40% in size
Nuclear receptor subfamily 1 group I member 3 (Homo sapiens), sequence (Q14994 whole entry, looked up): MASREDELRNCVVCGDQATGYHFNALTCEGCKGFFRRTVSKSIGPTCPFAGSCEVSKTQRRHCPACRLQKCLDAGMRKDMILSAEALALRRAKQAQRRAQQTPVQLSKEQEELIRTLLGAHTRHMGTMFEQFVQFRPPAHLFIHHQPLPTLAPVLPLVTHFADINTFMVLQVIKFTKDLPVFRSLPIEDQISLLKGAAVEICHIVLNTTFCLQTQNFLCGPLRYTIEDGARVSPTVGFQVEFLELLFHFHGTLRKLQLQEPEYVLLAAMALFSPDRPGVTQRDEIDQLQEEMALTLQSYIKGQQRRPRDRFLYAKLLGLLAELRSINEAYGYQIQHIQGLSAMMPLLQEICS
How it was run: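 HepG2 cells stably carrying hCAR and a CYP2B6-2.2kb luciferase reporter, seeded 4 hrs before compound (15 concentrations). Stimulated with 50 nM CITCO for 24 hr at 37 C. ONE-Glo luminescence read after 30 min at room temperature.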

O=C(Oc1ccccc1C(=O)O)c1ccccc1O
inactive: outcome [1] | outcome [2] | outcome [3] | outcome [4] | outcome [5] | outcome [6] | outcome [7] | outcome [8] | outcome [9] | outcome [10] | Potency [11] | outcome [12] | outcome [13] | Potency [14] | Potency [15] | Potency [16] | Potency [17] | outcome [18]

CCOC(=O)C(=O)c1csc(NC=O)n1
inactive: outcome [1] | outcome [3] | outcome [4] | outcome [5] | outcome [6] | outcome [7] | outcome [8] | outcome [9] | outcome [10] | Potency [11] | outcome [12] | outcome [13] | Potency [14] | Potency [15] | Potency [16] | Potency [17] | outcome [18] | Potency [19]

O=C(O)c1c(Cl)ccc(Cl)c1Cl
inactive: outcome [1] | outcome [2] | outcome [3] | outcome [4] | outcome [5] | outcome [6] | outcome [7] | outcome [8] | outcome [9] | outcome [10] | outcome [12] | outcome [13] | Potency [14] | Potency [15] | Potency [16] | Potency [17] | outcome [18] | Potency [20]
active: Potency [11] 15.5 µM

C=CCCCCCCCCCCC
inactive: activity change, negative = cytotoxicity [1] -9.89% [at 5.95 µM] | viability change, negative = cytotoxic [2] 5.49% [at 6.95 µM] | activation [3] 0.0657% [at 6.95 µM] | activity, negative = cytotoxic [4] -9.69% [at 6.95 µM] | activation [5] -5.43% [at 6.95 µM] | activity change, negative = cytotoxicity [6] -0.545% [at 6.95 µM] | activity, negative = cytotoxicity [7] 3.91% [at 8.39 µM] | activity change, negative = inhibition [8] -1.42% [at 8.39 µM] | viability change, negative = cytotoxic [9] 9.65% [at 6.97 µM] | activation [10] -2.43% [at 6.97 µM] | activation [11] 6.32% [at 6.98 µM] | activity change, negative = cytotoxicity [12] 0.762% [at 6.97 µM] | activity change, negative = cytotoxicity [13] 5.5% [at 8.39 µM] | activity, negative = inhibition [14] 18.9% [at 8.39 µM] | activation [15] 0.0107% [at 8.36 µM] | viability change, negative = cytotoxic [16] 0.22% [at 8.39 µM] | activity change, negative = inhibition [17] 6.44% [at 10.5 µM] | viability change, negative = cytotoxic [18] -0.862% [at 8.39 µM] | activity change, negative = cytotoxicity [19] 6.96% [at 8.39 µM]

CCOC(=O)CC(CC(=O)OCC)(OC(C)=O)C(=O)OCC
inactive: outcome [1] | outcome [2] | outcome [3] | outcome [4] | outcome [5] | outcome [6] | outcome [7] | outcome [8] | outcome [9] | outcome [10] | Potency [11] | outcome [12] | outcome [13] | Potency [14] | Potency [15] | Potency [16] | Potency [17] | outcome [18] | Potency [19] | Potency [20]

Nc1ccc(S(=O)(=O)NC(=O)c2ccccc2)cc1
inactive: outcome [1] | outcome [2] | outcome [3] | outcome [4] | outcome [5] | outcome [6] | outcome [7] | outcome [8] | outcome [9] | outcome [10] | Potency [11] | outcome [12] | outcome [13] | Potency [14] | Potency [15] | Potency [16] | Potency [17] | outcome [18]

SCCSCCS
inactive: outcome [1] | outcome [2] | outcome [3] | outcome [4] | outcome [5] | outcome [6] | outcome [7] | outcome [8] | outcome [9] | outcome [10] | Potency [11] | outcome [12] | outcome [13] | Potency [14] | Potency [15] | Potency [16] | Potency [17] | outcome [18] | Potency [19]
